# Measurements as given in PubChem BioAssay.
# Records with an inconclusive call do not appear. Activity calls are given as the source filed them. Cut-off read from the data, not from the text of the source, unless noted: active = inhibition above about 80%; inactive = the rest. Numbered stars: 1 amine (or outer) side, 2 acyl side, 3 side chain; on linkers, the order of the positions; unused ones are H or OH. Bridge positions count the residues as written; N and C are the ends. Square brackets hold non-standard residues; d marks the D form. Peptide text beside a SMILES is read from it. I, II: the chains in the order shown. Actinocin(9to1) = Cc1c2oc3c(C)ccc(C(=O)[*:1])c3nc-2c(C(=O)[*:2])c(N)c1=O; NMeV = CN[CH](C(=O)O)C(C)C; Sar = CNCC(=O)O
# Assays:
# [1] = growth inhibition, single agent or in combination, cell-based, chromothripsis tumors, cisplatin or BGB combos (AID 1671449); settings: LFS_MB_P medulloblastoma cells;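 note: cells exposed for 96 hours; 0% = vehicle DMSO and 100% = killing by high DMSO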
# [2] = growth inhibition, single agent and combos, cell-based, chromothripsis tumors, cisplatin or BGB combos (AID 1671450); settings: HDN33 neuroblastoma cells, stronger effect = higher value;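 note: cells exposed to compound for four days; 0% = vehicle DMSO and 100% = cell killing by high DMSO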
# [3] = growth inhibition, single agents and combos, ICB984, cell-based, cisplatin or BGB combos, synergistic combos for chromothripsis tumors (AID 1671451; call rule not given here;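 note: cells exposed for 96 hours before readout; 0% = vehicle DMSO and 100% = killing by high DMSO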); settings: ICB984 medulloblastoma cells, drug combinations, stronger effect = higher value
# [4] = growth inhibition, single agents and combos, LFS_MB_1R, cell-based, cisplatin or BGB combos, synergistic combos for chromothripsis tumors (AID 1671452); settings: LFS_MB_1R medulloblastoma cells, stronger effect = higher value;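 note: cells exposed for 96 hours before readout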
# [5] = growth inhibition, single agents and combos, HTB85, cell-based, BGB or cisplatin IC20 combos, synergistic combos for chromothripsis tumors (AID 1671453); settings: HTB85 osteosarcoma cells, drug combinations, stronger effect = higher value;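 note: cells exposed for 96 hours before readout; 0% = vehicle DMSO and 100% = high DMSO killing control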
# [6] = growth inhibition, single agents and combos, CRL2098, cell-based, BGB or cisplatin IC20 combos, synergistic combos for chromothripsis tumors (AID 1671454); settings: CRL2098 osteosarcoma cells, drug combinations, stronger effect = higher value;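 note: cells exposed for 96 h before readout; 0% = vehicle DMSO and 100% = killing by high DMSO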
# [7] = growth inhibition, single agents and combos, HD-MB03, cell-based, BGB or cisplatin IC20 combos, synergistic combos for chromothripsis tumors (AID 1671455; in the data active = inhibition above about 83%;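 note: 0% = vehicle DMSO and 100% = high DMSO as cytotoxic control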); settings: HD-MB03 medulloblastoma cells, stronger effect = higher value
# [8] = growth inhibition, single agents and combos, UWB1.289, cell-based, BGB or cisplatin combos, synergistic combos for chromothripsis tumors (AID 1671456); settings: UWB1.289 ovarian carcinoma cells, stronger effect = higher value;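 note: cells exposed to compound for four days; 0% = vehicle DMSO and 100% = killing by high DMSO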
# [9] = growth inhibition, single agents and combos, LFS_MB_2R, cell-based, cisplatin combos, synergistic combos for chromothripsis tumors (AID 1671457); settings: LFS_MB_2R medulloblastoma cells, stronger effect = higher value;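 note: cells exposed to compound for four days before readout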
# [10] = growth inhibition, MDA-MB-436, cell-based, BGB or cisplatin combos, synergistic combos for chromothripsis tumors (AID 1671458; call rule not given here;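 note: cells exposed for 96 hours; 0% = vehicle DMSO and 100% = killing by high DMSO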); settings: MDA-MB-436 breast carcinoma growth inhibition, drug combinations, stronger effect = higher value
# [11] = UWB1.289_BRCA1 ovarian cancer growth, cell-based, BGB or cisplatin combinations (AID 1671459); settings: UWB1.289 BRCA1 ovarian carcinoma, drug combinations, stronger effect = higher value
# [12] = drug combination toxicity in non-malignant astrocytes – cell-based, BGB or cisplatin IC20 combos, cytotoxicity control for chromothriptic childhood tumor combination screen (AID 1671460); settings: Human astrocytes, viability inhibition, drug combinations, at 0.5 µM, stronger effect = higher value;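 note: cells exposed to compounds for 96 hours before viability readout; 0% = vehicle and 100% = killing control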
# [13] = BT084 cell growth, single and combined drugs, ICGC_MB145, cisplatin and BGB IC40 combos (AID 1671461); settings: BT084 medulloblastoma cells, drug combinations, stronger effect = higher value;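 note: cells exposed to drugs for 96 hours; 0% = vehicle DMSO and 100% = high DMSO full killing control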
# [14] = RCMB18 cell growth, single agent and combined, cisplatin and BGB IC40 combos (AID 1671462); settings: RCMB18 medulloblastoma cells, stronger effect = higher value;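 note: cells exposed to compound for four days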
# [15] = CRL1545 cell growth, single agent and combined, cisplatin and BGB IC20 combos (AID 1671464); settings: CRL1545 osteosarcoma cells, stronger effect = higher value;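 note: cells exposed to compound for 96 hours before readout; 0% = vehicle DMSO and 100% = high DMSO killing control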
# [16] = viability loss in pontine glioma line – cell-based, SU-DIPG-XVII, MIPE5.0, CellTiter-Glo, qHTS, dose response (AID 1347060; cut-off not given, nearly all actives have AC50 up to about 26 µM;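 for AC50: cells exposed to compound for 48 hours before viability readout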); settings: CellTiter-Glo ATP luminescence
# [17] = growth inhibition of DIPG cells – cell-based, MIPE5.0 library, qHTS (AID 1347068; cut-off not given, nearly all actives have IC50 up to about 30 µM;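 for IC50: cells exposed to compound for 48 hours before viability readout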); settings: SU-DIPG-XXV viability
# [18] = EMT-state selective cytotoxicity in co-culture – imaging, PC-3E GFP, TEM4-18 mCherry, primary screen (AID 1345086;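 active = compounds killing one labelled cell type while sparing the other, by normalised counts and ratio limits, not self-fluorescent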;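 for all read-outs here: cells exposed to compound for 72 h before imaging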;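 for red/green cell ratio (normalised): normalised mesenchymal count divided by normalised epithelial count so high means epithelial killing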); settings: PC-3E GFP / TEM4-18 mCherry co-culture, imaging cell counts, at 1 µM; for red/green cell ratio (normalised): actives lie on both sides, counts scaled to control wells, 1 = unselective
# [19] = JHH-DIPG-1 glioma cell viability, MIPE5.0 library, CellTiter-Glo luminescence, qHTS (AID 1347067; cut-off not given, nearly all actives have AC50 up to about 26 µM;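 note: cells exposed to compound for 48 hours before readout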); settings: JHH-DIPG-1 glioma viability, CellTiter-Glo ATP luminescence
# [20] = measured here: combination with BGB IC40, at 0.05 µM
# [21] = measured here: with BGB IC20 combination, at 0.5 µM
# [22] = measured here: with cisplatin IC20 combination, at 0.5 µM
# [23] = measured here: combination with cisplatin, at 0.5 µM
# [24] = measured here: combination with cisplatin, at 5 µM
# [25] = measured here: epithelial PC-3E GFP cell survival
# [26] = measured here: mesenchymal TEM4-18 mCherry cell survival
smiles,measurement,setting,value
CO[C@H]1/C=C/O[C@@]2(C)Oc3c(C)c(O)c4c(O)c(c(C=NN5CCN(C)CC5)c(O)c4c3C2=O)NC(=O)/C(C)=C\C=C\[C@H](C)[C@H](O)[C@@H](C)[C@@H](O)[C@@H](C)[C@H](OC(C)=O)[C@@H]1C,inhibition,"[1]; at 0.5 µM, stronger effect = higher value",-11% (inactive)
same,inhibition,"[1]; measured here: combination with BGB IC20, at 0.005 µM",-12.4%
same,inhibition,"[1]; measured here: combination with BGB IC40, at 0.005 µM",-11.3%
same,inhibition,[1]; [20],7.63%
same,inhibition,"[1]; measured here: combination with cisplatin, at 0.5 µM, stronger effect = higher value",-13.1%
same,inhibition,"[1]; measured here: combination with cisplatin, at 5 µM, stronger effect = higher value",25%
same,inhibition,"[2]; BGB combo, at 5 µM",2%
same,inhibition,[2]; at 0.5 µM,2.94% (inactive)
same,inhibition,"[2]; cisplatin combo, at 5 µM",-6.32%
same,inhibition,[2]; [21],7.7%
same,inhibition,[2]; [22],10.2%
same,inhibition,"[2]; single agent, at 5 µM",0.074%
same,inhibition,"[3]; BGB IC20 combo, at 0.005 µM",6.74%
same,inhibition,"[3]; BGB IC40 combo, at 0.005 µM",-7.18%
same,inhibition,"[3]; BGB IC40 combo, at 0.05 µM",33.5%
same,inhibition,[3]; at 0.5 µM,-10.8% (inactive)
same,inhibition,"[3]; cisplatin combo, at 0.05 µM",33.5%
same,inhibition,"[3]; cisplatin combo, at 0.5 µM",-9.79%
same,inhibition,"[3]; cisplatin combo, at 5 µM",-23.1%
same,inhibition,"[3]; measured here: 5 uM single agent, at 5 µM",-0.291%
same,inhibition,[4]; at 0.5 µM,-13.7% (inactive)
same,inhibition,[4]; [20],-25.4%
same,inhibition,[4]; [23],34.7%
same,inhibition,[4]; [24],6.61%
same,inhibition,[5]; at 0.5 µM,-9.22% (inactive)
same,inhibition,"[5]; measured here: with BGB IC20, at 0.5 µM",-34.1%
same,inhibition,"[5]; measured here: with BGB IC20, at 5 µM",19.8%
same,inhibition,"[5]; measured here: with cisplatin IC20, at 0.5 µM",-3.74%
same,inhibition,"[5]; measured here: with cisplatin IC20, at 5 µM",32.8%
same,inhibition,"[5]; single agent, at 5 µM",32.5%
same,inhibition,[6]; at 0.5 µM,-28.2% (inactive)
same,inhibition,"[6]; measured here: combination with BGB at IC20, at 0.5 µM",-20.5%
same,inhibition,"[6]; measured here: combination with cisplatin at IC20, at 0.5 µM",-57.4%
same,inhibition,[7]; at 0.5 µM,-2.23% (inactive)
same,inhibition,"[7]; measured here: combo with BGB at IC20, at 0.5 µM",-1.06%
same,inhibition,"[7]; measured here: combo with cisplatin at IC20, at 0.5 µM",-3.79%
same,inhibition,[8]; at 0.5 µM,6.08% (inactive)
same,inhibition,"[8]; measured here: inhibition with BGB combination, at 0.05 µM",0.522%
same,inhibition,"[8]; measured here: inhibition with cisplatin combination, at 0.05 µM",-2.06%
same,inhibition,[9]; at 0.5 µM,-16.1% (inactive)
same,inhibition,[9]; [23],-10.3%
same,inhibition,[9]; [24],19.4%
same,inhibition,[10]; at 0.5 µM,-11.2% (inactive)
same,inhibition,"[10]; measured here: BGB combination, at 0.5 µM",-8.37%
same,inhibition,"[10]; measured here: BGB combination, at 5 µM",1.85%
same,inhibition,"[10]; measured here: cisplatin combination, at 0.5 µM",-22.5%
same,inhibition,"[10]; measured here: cisplatin combination, at 5 µM",4.56%
same,inhibition,"[11]; BGB combination, concentration series, at 5 µM",33.9%
same,inhibition,[11]; at 0.5 µM,4.15% (inactive)
same,inhibition,"[11]; cisplatin combination, concentration series, at 5 µM",22%
same,inhibition,[12],-6.54% (inactive)
same,inhibition,[12]; measured here: combo with BGB IC20,-11%
same,inhibition,[12]; measured here: combo with cisplatin IC20,-7.29%
same,inhibition,[13]; at 0.5 µM,-5.85% (inactive)
same,inhibition,"[13]; cisplatin combination, at 0.5 µM",-3.4%
same,inhibition,"[13]; cisplatin combination, at 5 µM",-36.2%
same,inhibition,"[13]; measured here: BGB IC40 combination 0.05 uM, at 0.05 µM",-6.21%
same,inhibition,"[13]; single agent, at 5 µM",-1.11%
same,inhibition,[14]; at 0.5 µM,-18.2% (inactive)
same,inhibition,"[14]; cisplatin combo, at 5 µM",4.58%
same,inhibition,"[14]; measured here: BGB IC40 combination, at 0.05 µM",-7.26%
same,inhibition,[14]; [23],-16%
same,inhibition,"[14]; single agent, at 5 µM",-21.9%
same,inhibition,[15]; at 0.5 µM,-32.1% (inactive)
same,inhibition,[15]; [21],-8.55%
same,inhibition,[15]; [22],-44%
same,inhibition,"[15]; single agent, at 0.05 µM",6.37%
same,inhibition,"[15]; single agent, at 5 µM",27.5%
C=C1/C(=C\C=C2/CCC[C@]3(C)[C@@H]([C@H](C)CCCC(C)(C)O)CC[C@@H]23)C[C@@H](O)C[C@@H]1O,outcome,[16],inactive
same,IC50,[17],23500 nM (active)
C[n+]1ccccc1C=NO,red/green cell ratio (normalised),[18],1.01 (inactive)
same,normalised cell number,[18]; [25],1
same,normalised cell number,[18]; [26],1.02
"Cc1c2oc3c(C)ccc(C(=O)NC4C(=O)NC(C(C)C)C(=O)N5CCCC5C(=O)N(C)CC(=O)N(C)C(C(C)C)C(=O)OC4C)c3nc-2c(C(=O)NC2C(=O)NC(C(C)C)C(=O)N3CCCC3C(=O)N(C)CC(=O)N(C)C(C(C)C)C(=O)OC2C)c(N)c1=O (configuration not stated) (I: TVP[Sar][NMeV] / II: TVP[Sar][NMeV]; ester I:1-I:C, II:1-II:C; linker I:N-II:N via Actinocin(9to1); configuration not given here)",AC50,[16],4.07 nM (active)
same,AC50,[19],6.45 nM (active)
same,IC50,[17],72.3 nM (active)
CCCc1nc(C(C)(C)O)c(C(=O)O)n1Cc1ccc(-c2ccccc2-c2nn[nH]n2)cc1,red/green cell ratio (normalised),[18],1.01 (inactive)
same,normalised cell number,[18]; [25],1.21
same,normalised cell number,[18]; [26],1.22
same,outcome,[16],inactive
same,outcome,[19],inactive
same,outcome,[17],inactive
